# In the antibiotic and cytotoxicity screens of Wong et al. (2023):
# Hit rate of the full screen: of about 39,000 compounds, about 3,300 (8.5%) were called active. What follows is part of a selection rich in actives, with near analogues and random picks from the rest.
# Test system: HepG2
# Assay: cytotoxicity call (relative viability < 0.9)
# Conditions: 10 µM
row,SMILES,cytotoxicity call
1,Cc1noc(C)c1NC(=O)N(C)C[C@H]1Oc2ccc(NC(=O)c3ccncc3)cc2C(=O)N([C@@H](C)CO)C[C@H]1C,inactive
2,C=C(C)CNc1nc(-c2ccccc2)c(-c2ccccc2)s1,inactive
3,O=C(O)c1cc(O)c2cccc(O)c2n1,inactive
4,COc1ccc2c(c1)OCc1c-2oc2cc(OC)ccc12,inactive
5,C=CCC[C@@H](Cc1ccc(F)cc1)C(=O)OC[C@@H](Cc1c[nH]c2ccccc12)NC(=O)[C@H](CC=C)CC(=O)N(CCO)Cc1ccccc1,active
6,C[C@H](CO)N1C[C@H](C)[C@@H](CN(C)S(=O)(=O)c2ccc(Cl)cc2)Oc2ccc(NC(=O)CCN3CCOCC3)cc2CC1=O,inactive
7,N=C(N)c1ccc(OCCCCCOc2ccc(C(=N)N)cc2)cc1.O=S(=O)(O)CCO.O=S(=O)(O)CCO,active
8,O=C(NCc1ccncc1)C(=O)NC[C@H]1OCCN1S(=O)(=O)c1ccc(F)cc1,inactive
9,C[C@@H]1CN([C@@H](C)CO)C(=O)c2c(c3ccccc3n2C)-c2ccccc2CO[C@@H]1CN(C)C(=O)Nc1ccc(F)cc1,inactive
10,CCCNC(=O)COc1cccc([C@@H](CCc2ccc(OC)c(OC)c2)OC(=O)[C@@H]2CCCCN2C(=O)C(=O)C(C)(C)CC)c1,active
11,C[C@H](CO)N1C[C@H](C)[C@H](CN(C)Cc2ccc(C(F)(F)F)cc2)Oc2ccc(NC(=O)Nc3ccc4c(c3)OCO4)cc2CC1=O,inactive
12,C[C@@H]1CN([C@H](C)CO)C(=O)c2cc(NC(=O)Nc3ccc(C(F)(F)F)cc3)ccc2O[C@H]1CN(C)Cc1ccc(Cl)c(Cl)c1,active
13,O=C(C[C@@H]1CC=CC[C@H](NC(=O)OCC2c3ccccc3-c3ccccc32)C(=O)O[C@H](c2ccccc2)CNC1=O)N[C@H](CO)Cc1ccccc1,inactive
14,Nc1ccc(C(=O)O)c(O)c1,inactive
15,CN(C)C(=O)C[C@@H]1C=C[C@H](NC(=O)C2CCOCC2)[C@@H](CO)O1,inactive
16,C[C@H]1CN([C@@H](C)CO)S(=O)(=O)c2ccc(C#Cc3ccc(F)cc3)cc2O[C@@H]1CN(C)S(C)(=O)=O,active
17,C[C@@H]1CN([C@@H](C)CO)C(=O)Cc2cc(NC(=O)Nc3ccccc3)ccc2O[C@@H]1CN(C)Cc1ccc(C(=O)Nc2ccccc2N)cc1,inactive
18,COc1ccc(S(=O)(=O)Nc2cccc3c2O[C@@H](CN(C)Cc2ccc(Cl)c(Cl)c2)[C@H](C)CN([C@@H](C)CO)C3=O)cc1,inactive
19,C/C=C/C(=O)c1cc(Cl)ccc1O,inactive
20,O=C1O[C@H](c2ccccc2)[C@H](c2ccccc2)N2[C@H]1[C@@H](C(=O)O)[C@]1(C(=O)Nc3ccc(C#CC4=CCCCC4)cc31)[C@H]2c1ccc(O)cc1,inactive

row,SMILES,cytotoxicity call
1,COc1cccc(C#Cc2ccc3c(c2)O[C@@H](CN(C)C(=O)CN2CCOCC2)[C@H](C)CN([C@H](C)CO)S3(=O)=O)c1,inactive
2,COc1ccccc1S(=O)(=O)N(C)C[C@@H]1Oc2cc(C#CCC(C)C)ccc2S(=O)(=O)N([C@H](C)CO)C[C@@H]1C,active
3,C[C@H](CO)N1C[C@H](C)[C@H](CN(C)C(=O)c2ccncc2)Oc2cc(C#Cc3ccncc3)ccc2S1(=O)=O,active
4,C[C@H]1CN([C@@H](C)CO)S(=O)(=O)c2ccc(-c3ccncc3)cc2O[C@@H]1CN(C)S(=O)(=O)c1ccccc1F,inactive
5,COc1ccc(S(=O)(=O)N2C[C@@H](O)COC[C@H]3O[C@H](CC(=O)NCc4ccc(Cl)c(Cl)c4)CC[C@@H]32)cc1,inactive
6,C[C@@H]1CN([C@@H](C)CO)C(=O)Cc2cc(NC(=O)CCCCCC(=O)Nc3ccccc3N)ccc2O[C@@H]1CN(C)Cc1ccccc1,inactive
7,C[C@H]1CN([C@@H](C)CO)C(=O)c2cccc(NC(=O)c3ccc(-c4nccs4)cc3)c2O[C@H]1CN(C)C(=O)Nc1ccc(C(F)(F)F)cc1,inactive
8,COc1ccc(NC(=O)Nc2cccc3c2O[C@@H](CN(C)C(=O)Nc2ccc(C(F)(F)F)cc2)[C@@H](C)CN([C@@H](C)CO)C3=O)cc1,inactive
9,C[C@H]1CN([C@@H](C)CO)C(=O)c2cc(NC(=O)CCCCCC(=O)Nc3ccccc3N)ccc2O[C@@H]1CN(C)C(=O)Nc1ccc(F)cc1,inactive
10,COc1cc2c(N3CCN(C(=O)Nc4ccc(OC(C)C)cc4)CC3)ncnc2cc1OCCCN1CCCCC1,inactive
11,CN[C@H]1CC[C@@H](c2ccc(Cl)c(Cl)c2)c2ccccc21,active
12,C[C@@H]1CCCCO[C@@H](CN(C)C(=O)Nc2ccc(C(F)(F)F)cc2)[C@H](C)CN([C@@H](C)CO)C(=O)c2cc(NS(=O)(=O)c3ccccc3)ccc2O1,inactive
13,C[C@H]1CN([C@@H](C)CO)C(=O)c2cccc(NC(=O)Nc3ccc(C(F)(F)F)cc3)c2O[C@H]1CN(C)C(=O)Nc1cccc2ccccc12,inactive
14,COCCOC(=O)N1C(=O)[C@@]2(c3cc(C#CCC(C(=O)OC)C(=O)OC)ccc31)[C@H](C(=O)Nc1nc3ccccc3s1)[C@H]1C(=O)O[C@H](c3ccccc3)[C@H](c3ccccc3)N1[C@@H]2c1ccccc1OCCO,inactive
15,C[C@H](CO)N1C[C@H](C)[C@H](CN(C)C(=O)NC2CCCCC2)OCCCC[C@H](C)Oc2ccc(NC(=O)CCC(F)(F)F)cc2C1=O,inactive
16,CCNC(=S)NCC1CC1,inactive
17,COc1ccc(CN(C)C[C@H]2OCCCC[C@@H](C)Oc3ccc(NC(=O)C4CCCCC4)cc3C(=O)N([C@H](C)CO)C[C@H]2C)cc1,inactive
18,C[C@H]1CN([C@@H](C)CO)C(=O)c2cccc(NS(=O)(=O)c3ccccc3)c2O[C@H]1CN(C)S(=O)(=O)c1ccc(F)cc1,inactive
19,C[C@@H]1CN([C@H](C)CO)C(=O)c2cc(NS(=O)(=O)c3ccccc3)ccc2O[C@@H]1CN(C)S(=O)(=O)c1ccc(F)cc1,inactive
20,C[C@H]1CC/C=C\[C@H]2O[C@@]34C=CCN(Cn5nnc6ccccc65)C(=O)[C@H]3N(CCCO)C(=O)[C@@H]4[C@@H]2C(=O)O1,inactive

row,SMILES,cytotoxicity call
1,C[C@@H]1CN([C@H](C)CO)C(=O)c2cc(C#C[C@@H](C)O)cnc2O[C@@H]1CN(C)C(=O)CN1CCOCC1,inactive
2,C[C@@H]1CN([C@@H](C)CO)C(=O)c2cc(NC(=O)Nc3cccc4ccccc34)ccc2O[C@@H]1CN(C)Cc1ccc(Oc2ccccc2)cc1,active
3,Cc1ccc(S(=O)(=O)Nc2ccc3c(c2)CC(=O)N([C@H](C)CO)C[C@H](C)[C@@H](CN(C)S(=O)(=O)c2c(C)noc2C)O3)cc1,inactive
4,C[C@@H]1CCCCO[C@@H](CN(C)S(=O)(=O)c2ccc(Cl)cc2)[C@H](C)CN([C@@H](C)CO)C(=O)c2cc(NC(=O)CCC(F)(F)F)ccc2O1,active
5,COc1ccccc1[C@@H](NC(=O)C1CCN(Cc2ccc(Oc3ccccc3)cc2)CC1)c1ccccn1,inactive
6,COc1ccc(NC(=O)N(C)C[C@@H]2OCCCC[C@@H](C)Oc3ccc(NC(=O)NC(C)C)cc3C(=O)N([C@H](C)CO)C[C@H]2C)cc1,inactive
7,C[C@@H]1CN([C@@H](C)CO)C(=O)c2cc(NS(=O)(=O)c3ccccc3)ccc2O[C@@H](C)CCCCO[C@H]1CN(C)Cc1ccc(C(F)(F)F)cc1,inactive
8,C[C@@H]1CCCCO[C@H](CN(C)Cc2ccncc2)[C@@H](C)CN([C@@H](C)CO)C(=O)c2cc(NC(=O)Nc3ccc4c(c3)OCO4)ccc2O1,inactive
9,CCCNC(=O)N1C[C@]2(CN(C2)S(=O)(=O)c2ccccc2)c2c(n(c3cc(ccc23)OC)C)[C@@H]1CO,inactive
10,CCCCC[C@H]1C[C@H](O[C@H]2O[C@@H](CO)[C@@H](O)[C@@H](O)[C@@H]2O)CC(=O)O1,inactive
11,CC(C)NC(=O)N(C)C[C@@H]1Oc2ncc(-c3ccc(C(=O)N(C)C)cc3)cc2C(=O)N([C@H](C)CO)C[C@@H]1C,inactive
12,O=C(Nc1nn[nH]n1)C1CCCCC1,inactive
13,C[C@H](CO)N1C[C@H](C)[C@H](CN(C)S(=O)(=O)c2ccc(Cl)cc2)OCCCC[C@H](C)Oc2ccc(NC(=O)C3CCCCC3)cc2C1=O,inactive
14,CC(=O)N[C@H]1[C@H](O[C@H]2CC[C@]3(C)[C@H]4CC=C5[C@@H]6CC(C)(C)CC[C@]6(C(=O)O[C@H]6OC[C@@H](O)[C@@H](O)[C@@H]6O)[C@@H](O)C[C@@]5(C)[C@]4(C)CC[C@H]3C2(C)C)O[C@H](CO[C@H]2OC[C@@H](O)[C@@H](O[C@H]3OC[C@@H](O)[C@@H](O)[C@@H]3O)[C@@H]2O)[C@@H](O[C@@H]2O[C@@H](C)[C@H](O)[C@@H](O)[C@H]2O[C@@H]2O[C@@H](C)[C@H](O)[C@@H](O)[C@H]2O)[C@@H]1O,active
15,C[C@@H]1CN([C@@H](C)CO)C(=O)Cc2cc(NC(=O)Nc3ccccc3)ccc2O[C@@H]1CN(C)C(=O)Nc1ccc(C(F)(F)F)cc1,inactive
16,C[C@H]1CN([C@@H](C)CO)C(=O)Cc2cc(NC(=O)Nc3ccc(C(F)(F)F)cc3)ccc2O[C@H]1CN(C)C(=O)Nc1ccc2c(c1)OCO2,inactive
17,CN1CCN(C(=O)C[C@@H]2CC[C@H]3[C@@H](COC[C@H](O)CN3C(=O)C3CCOCC3)O2)CC1,inactive
18,C[C@@H]1CCCCO[C@H](CN(C)Cc2ccc(Cl)c(Cl)c2)[C@@H](C)CN([C@@H](C)CO)C(=O)c2cc(N(C)C)ccc2O1,inactive
19,Nc1cc(=O)nc(C(F)(F)F)[nH]1,inactive
20,O=C(C[C@@H]1CC[C@@H](NS(=O)(=O)c2ccccc2)[C@@H](CO)O1)NCc1ccncn1,inactive
